Data published in PubChem BioAssay (NCATS).
Inconclusive results are not listed. Unmarked numbers belong to inactive results. Activity calls are given as the source filed them. The call rests on the fitted dose curve; in most records, active means well fitted cell-killing curve with a large enough effect; inconclusive means small, poorly fitted or top-dose-only effect, or effect the other way; inactive means no such curve, though single readings can be large or run the other way.

Columns and labels:
[1] = Quantitative High-Throughput drug screen in 47 multiple myeloma cell lines against the NCATS MIPE library collection: LP1_DSMZ cell viability assay (AID 1918982); further: nearly all actives have a fitted effect of over 35% in size
How it was run: (§1)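 500 cells/well; MIPE 4.0 drugs pin-transferred; 48 h, 37C, 5% CO2. CellTiter-Glo, 5 min RT, luminescence. Controls: DMSO 100%, media 0%.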

[2] = Quantitative High-Throughput drug screen in 47 multiple myeloma cell lines against the NCATS MIPE library collection: L363_DSMZ cell viability assay (AID 1918984); conditions: L363 myeloma viability, CellTiter-Glo ATP luminescence, 48 h; viability (% of control): at 45.8 µM (top of the series); further: nearly all actives have a fitted effect of over 40% in size
How it was run: as §1

[3] = Quantitative High-Throughput drug screen in 47 multiple myeloma cell lines against the NCATS MIPE library collection: OCIMY7_PLB cell viability assay (AID 1918987); conditions: OCI-MY7 myeloma viability, CellTiter-Glo ATP, 48 h; viability (% of DMSO): at 45.8 µM (top of the series); further: nearly all actives have a fitted effect of over 65% in size
How it was run: as §1

[4] = Quantitative High-Throughput drug screen in 47 multiple myeloma cell lines against the NCATS MIPE library collection: OPM1_PLB cell viability assay (AID 1918989); further: nearly all actives have a fitted effect of over 40% in size
How it was run: as §1

[5] = Quantitative High-Throughput drug screen in 47 multiple myeloma cell lines against the NCATS MIPE library collection: SKMM1_PLB cell viability assay (AID 1919863); conditions: SKMM1 myeloma viability, CellTiter-Glo ATP, 48 h; viability: hits give low values; further: nearly all actives have a fitted effect of over 35% in size
How it was run: as §1

[6] = Quantitative High-Throughput drug screen in 47 multiple myeloma cell lines against the NCATS MIPE library collection: XG6_PLB cell viability assay (AID 1919865); further: nearly all actives have a fitted effect of over 40% in size
How it was run: as §1

[7] = Quantitative High-Throughput drug screen in 47 multiple myeloma cell lines against the NCATS MIPE library collection: XG1_PLB cell viability assay (AID 1919866); further: nearly all actives have a fitted effect of over 35% in size
How it was run: as §1

[8] = Quantitative High-Throughput drug screen in 47 multiple myeloma cell lines against the NCATS MIPE library collection: VP6_DJ cell viability assay (AID 1919867); further: nearly all actives have a fitted effect of over 40% in size
How it was run: as §1

[9] = Quantitative High-Throughput drug screen in 47 multiple myeloma cell lines against the NCATS MIPE library collection: UTMC2_PLB cell viability assay (AID 1919868); conditions: CellTiter-Glo ATP luminescence, 48 h; viability (% of DMSO control): at 45.8 µM (top of the series); further: nearly all actives have a fitted effect of over 55% in size;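 on viability (% of DMSO control): 100% = DMSO-only wells and 0% = media-only wells without cells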
How it was run: as §1

[10] = Quantitative High-Throughput drug screen in 47 multiple myeloma cell lines against the NCATS MIPE library collection: PE2_PLB cell viability assay (AID 1919869); further: nearly all actives have a fitted effect of over 35% in size;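 on viability (% of control): 100% = DMSO-only wells and 0% = cell-free media-only wells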
How it was run: as §1

[11] = Quantitative High-Throughput drug screen in 47 multiple myeloma cell lines against the NCATS MIPE library collection: PCM6_Riken cell viability assay (AID 1919870); further: nearly all actives have a fitted effect of over 30% in size
How it was run: as §1

[12] = Quantitative High-Throughput drug screen in 47 multiple myeloma cell lines against the NCATS MIPE library collection: OCIMY5_PLB cell viability assay (AID 1918988); further: nearly all actives have a fitted effect of over 65% in size
How it was run: as §1

[13] = Quantitative High-Throughput drug screen in 47 multiple myeloma cell lines against the NCATS MIPE library collection: KMS28PE_JCRB cell viability assay (AID 1918983); further: nearly all actives have a fitted effect of over 35% in size
How it was run: as §1

[14] = Quantitative High-Throughput drug screen in 47 multiple myeloma cell lines against the NCATS MIPE library collection: KMS34_JCRB cell viability assay (AID 1918985); further: nearly all actives have a fitted effect of over 40% in size
How it was run: as §1

[15] = Quantitative High-Throughput drug screen in 47 multiple myeloma cell lines against the NCATS MIPE library collection: U266_ATCC cell viability assay (AID 1919864); further: nearly all actives have a fitted effect of over 35% in size;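 on viability (% of DMSO control): 0% = media-only wells without cells and 100% = DMSO-only wells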
How it was run: as §1

[16] = Quantitative High-Throughput drug screen in 47 multiple myeloma cell lines against the NCATS MIPE library collection: RPMI8226_ATCC cell viability assay (AID 1919871); further: nearly all actives have a fitted effect of over 30% in size
How it was run: as §1

[17] = Quantitative High-Throughput drug screen in 47 multiple myeloma cell lines against the NCATS MIPE library collection: KMS28BM_JCRB cell viability assay (AID 1919874); further: nearly all actives have a fitted effect of over 35% in size
How it was run: as §1

[18] = Quantitative High-Throughput drug screen in 47 multiple myeloma cell lines against the NCATS MIPE library collection: OPM2_DSMZ cell viability assay (AID 1919872); further: nearly all actives have a fitted effect of over 30% in size
How it was run: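 Primary qHTS used for cherry-picking: cells at 500/well, library compounds for 48 h (37C, 5% CO2), luminescent ATP assay.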

[19] = Quantitative High-Throughput drug screen in 47 multiple myeloma cell lines against the NCATS MIPE library collection: KMS11_JCRBsus cell viability assay (AID 1919873); further: nearly all actives have a fitted effect of over 50% in size;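 on viability (% of control): 100% = DMSO-only wells and 0% = media-only wells without cells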
How it was run: as §1
Potency means the concentration at half of the fitted maximal effect.

SMILES | Potency [1] | Potency [2] | Potency [3] | Potency [4] | Potency [5] | Potency [6] | Potency [7] | Potency [8] | Potency [9] | Potency [10] | Potency [11] | Potency [12] | Potency [13] | Potency [14] | Potency [15] | Potency [16] | Potency [17] | viability [5] [%] | Potency [18] | Potency [19]
Cc1cccc(Nc2nc(N[C@@H]3CCCC[C@H]3N)ncc2C(N)=O)c1 | 18.7 µM (active) | 16.6 µM (active) | 6.62 µM (active) | 16.6 µM (active) | 23.5 µM (active) | 0.743 µM (active) | 9.35 µM (active) | 5.26 µM (active) | 9.35 µM (active) | 18.7 µM (active) | 7.43 µM (active) |  |  |  |  |  |  |  |  | 
C[C@H]1COC2=C1C(=O)C(=O)c1c2ccc2c1CCCC2(C)C | 18.7 µM (active) | inactive | 13.2 µM (active) | 20.9 µM (active) | 14.8 µM (active) |  |  | 16.6 µM (active) | 9.35 µM (active) | 26.4 µM (active) |  | 20.9 µM (active) |  |  |  |  |  |  |  | 
NC1(C(=O)N[C@@H](CCO)c2ccc(Cl)cc2)CCN(c2ncnc3[nH]ccc23)CC1 |  | 0.235 µM (active) | 3.72 µM (active) | 1.48 µM (active) | 5.9 µM (active) | 20.9 µM (active) | 4.18 µM (active) | 0.235 µM (active) | 0.235 µM (active) | 5.9 µM (active) | 5.26 µM (active) | 5.26 µM (active) | 0.372 µM (active) | 8.33 µM (active) | 13.2 µM (active) | 6.62 µM (active) | 0.372 µM (active) |  |  | 
CN1C(=O)C[C@H](C(=O)N[C@@H](Cc2cnc[nH]2)C(=O)N2CCC[C@@H]2C(N)=O)NC1=O | inactive | inactive | inactive | 20.9 µM (active) |  | 10.5 µM (active) | 10.5 µM (active) | 10.5 µM (active) |  |  |  |  |  | 2.96 µM (active) | inactive | inactive |  |  |  | 
C[C@]12CCC3=C4CCC(=O)C=C4CC[C@@H]3[C@H]1CC[C@@]2(O)CC#N | inactive |  |  |  |  |  | inactive |  |  | inactive |  |  |  |  | inactive | inactive | inactive | 162 | inactive | 
CN1CCC(COc2cnc(-c3cccc(Cn4nc(-c5cccc(C#N)c5)ccc4=O)c3)nc2)CC1 | 18.7 µM (active) |  | 0.059 µM (active) | 16.6 µM (active) |  | 0.0332 µM (active) | 0.332 µM (active) | 0.59 µM (active) | 0.526 µM (active) | 1.05 µM (active) | 0.372 µM (active) | 0.0469 µM (active) | inactive |  | 20.9 µM (active) | inactive | inactive |  | inactive | 
CN(C)N=Nc1nc[nH]c1C(N)=O | inactive |  |  |  |  | 5.26 µM (active) | 2.64 µM (active) |  |  |  | inactive | 20.9 µM (active) | inactive | inactive | inactive | inactive |  | 140 | inactive | inactive
Cc1c(C(=O)Nc2ccc(N3C[C@@H](C)O[C@@H](C)C3)nc2)cccc1-c1ccc(OC(F)(F)F)cc1 | 9.35 µM (active) |  | 9.35 µM (active) |  | 26.4 µM (active) |  |  |  |  | inactive |  | 20.9 µM (active) | 13.2 µM (active) |  | 5.9 µM (active) | 16.6 µM (active) | inactive |  |  | inactive
OC(c1cc(C(F)(F)F)nc2c(C(F)(F)F)cccc12)C1CCCCN1 (stereo not given) | 18.7 µM (active) |  | 10.5 µM (active) | 18.7 µM (active) | 23.5 µM (active) | 26.4 µM (active) | 14.8 µM (active) | 14.8 µM (active) | 20.9 µM (active) | 23.5 µM (active) | 13.2 µM (active) | 14.8 µM (active) | 26.4 µM (active) |  | 26.4 µM (active) |  |  |  | 23.5 µM (active) | 11.8 µM (active)
COc1nccc(-c2c(-c3ccc(F)cc3)ncn2C2CCNCC2)n1 | inactive |  |  |  | 9.35 µM (active) |  | 14.8 µM (active) | 1.18 µM (active) |  |  |  | 16.6 µM (active) | 13.2 µM (active) |  | inactive |  | 0.469 µM (active) |  | inactive | 
CO[C@H]1/C=C\O[C@@]2(C)Oc3c(C)c(O)c4c(O)c(c5c(nc6cc(C)ccn65)c4c3C2=O)NC(=O)C(C)=CC=C[C@H](C)[C@H](O)[C@@H](C)[C@@H](O)[C@@H](C)[C@H](OC(C)=O)[C@H]1C | inactive | 20.9 µM (active) |  |  |  | inactive | inactive |  |  |  |  | 16.6 µM (active) |  |  |  | 20.9 µM (active) |  |  |  | 
Cn1cnc(-c2cc3nccc(Oc4ccc(NC(=S)NC(=O)Cc5ccccc5)cc4F)c3s2)c1 | 16.6 µM (active) |  |  | 18.7 µM (active) |  |  |  |  |  | 13.2 µM (active) |  |  |  |  |  |  |  |  |  | 20.9 µM (active)
C[C@@H](O[C@H]1OCCN(Cc2n[nH]c(=O)[nH]2)[C@@H]1c1ccc(F)cc1)c1cc(C(F)(F)F)cc(C(F)(F)F)c1 | 23.5 µM (active) | 4.69 µM (active) |  | 23.5 µM (active) | 23.5 µM (active) | 16.6 µM (active) |  |  | 33.2 µM (active) | 20.9 µM (active) | 20.9 µM (active) | 23.5 µM (active) |  | 20.9 µM (active) |  | 23.5 µM (active) |  |  |  | 
CNC1CCC(N(Cc2cccc(-c3ccncc3)c2)C(=O)c2sc3ccccc3c2Cl)CC1 (stereo not given) | 26.4 µM (active) |  | 10.5 µM (active) | 8.33 µM (active) | 18.7 µM (active) | 8.33 µM (active) | 9.35 µM (active) | 8.33 µM (active) | 10.5 µM (active) | 10.5 µM (active) | 8.33 µM (active) | 18.7 µM (active) | 23.5 µM (active) |  | 16.6 µM (active) | 26.4 µM (active) |  |  |  | 
CN1CCC[C@H]1CCO[C@](C)(c1ccccc1)c1ccc(Cl)cc1 | inactive |  |  | 26.4 µM (active) |  | 18.7 µM (active) | 18.7 µM (active) | 18.7 µM (active) | 14.8 µM (active) |  |  | 26.4 µM (active) | 23.5 µM (active) | inactive |  | inactive | 5.26 µM (active) | 84.5 | inactive | 
CCCCC[C@H](O)C=C[C@H]1[C@H](O)CC(=O)[C@H]1CC=CCCCC(=O)O | inactive |  |  | 18.7 µM (active) |  | 20.9 µM (active) |  |  | inactive | 23.5 µM (active) |  |  | inactive | 0.0148 µM (active) | 18.7 µM (active) |  | inactive |  |  | 
Cc1c(-c2cccc3c(CCCOc4cccc5ccccc45)c(C(=O)O)n(Cc4cccnc4)c23)c(COc2ccc(N3CCN([S+](=O)([O-])N(C)C)CC3)cc2)nn1C | 18.7 µM (active) | inactive |  |  | 23.5 µM (active) |  | inactive | 8.33 µM (active) | 20.9 µM (active) | 18.7 µM (active) | inactive |  |  |  |  |  |  |  |  | 
